Consider 47 molecules from PubChem BioAssay AID2685 (National Center for Advancing Translational Sciences (NCATS), 2010).

Hit rate of the full screen: of about 320,000 compounds, about 2,100 (0.66%) were called active. Another 53% or so got no clear call; they are omitted. The sample holds actives, similar compounds and a random draw of the others, so the mix is not that of the screen. Calls come from the whole dose curve; as a rule, active = well fitted inhibition curve with a large enough effect in the signal ratio, with a control signal flat (not every such curve was filed as active); inconclusive = small, poorly fitted or top-dose-only effect, or effect the other way, or a change in a side signal; inactive = flat fitted curve, though single readings scatter; the % refers to the signal ratio.
Potency is the fitted concentration of half-maximal effect.

The test can be described thus: qHTS Assay for Lipid Storage Modulators in Drosophila S3 Cells.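 For cell number change: cells counted by Cell Tracker Red CMTPX staining in the red channel.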 For lipid storage change, negative = inhibition: % is set by controls: 0 for no effect and ±100 for the full control effect. To be noted: BODIPY lipid droplet fluorescence, 18-24 h, cells fed with added oleic acid; cell number change: measured here: cell count max response; series mostly up to 46.1 µM; lipid storage change, negative = inhibition: at the top concentration. Put shortly: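 Laser-scanning cytometry quantifies lipid droplet accumulation (500–530 nm total intensity; droplet/cell object ratio) in oleic acid-fed (400 uM added) Drosophila S3 cells treated with a concentration series. 20 uM Triacsin C defined 100% inhibition.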
For orientation: Quantitative high-throughput screening tests each substance at several concentrations.
Consider `Cc1ccc(S(=O)(=O)Nc2ccc(-c3ccc4nncn4n3)cc2)cc1`, for which the “lipid storage change, negative = inhibition” value is 7.13% (inactive) and the cell number change is -22.1%. Take `C1=C(CCNc2ncnc3nc[nH]c23)CCCC1`: the Potency was 16.4 µM (active) and the cell number change turned out to be -23.9%.

On to `COc1ccc(CC(=O)NNC(=O)COc2ccc(Br)cc2C)cc1OC`, for which the “lipid storage change, negative = inhibition” value is 14.4% (inactive) and the cell number change was 1.07%. Turning to `CCS(=O)(=O)c1nc(S(=O)(=O)c2ccc(C)cc2)c(NCCN2CCOCC2)s1`, the “lipid storage change, negative = inhibition” value is -20.7% (inactive). With `CCOc1ccc2oc(C(=O)OCC(=O)NC(=O)NC)c(C)c2c1`, the “lipid storage change, negative = inhibition” value was -6.75% (inactive) and the cell number change was -6.07%.

`O=C(NCCOc1ccccc1)C1CCCN1C(=O)c1cccs1` (stereo not given): the “lipid storage change, negative = inhibition” value is -2.36% (inactive) and the cell number change was -1.16%. Taken in the same sequence, the figures for `O=C(O)c1c(Cl)cccc1Cl` were 3.03% (inactive) and 4.08%. Turning to `CCOc1ccccc1C(=O)N1CCC(n2nnc3cc(C(F)(F)F)ccc32)CC1`, the molecule was called inactive.

As for `Cc1ccc(CN2CCN(C(=O)c3ccco3)CC2)cc1`, the result was inactive and the cell number change was 11.8%.

In the case of `COc1ccc(CN2c3cc(S(=O)(=O)N4CCOCC4)ccc3N3CCCC32)cc1` (stereo not given), the Potency was 16.4 µM (active) and the cell number change amounted to 1.21%.

For `CC(C)(C)Nc1c(-c2ccc(O)cc2)nc2ccc(Cl)cn12`, the “lipid storage change, negative = inhibition” value was -6.34% (inactive) and the cell number change turned out to be 20.8%. As for `CCN(CC)C(=O)CSc1nc(N)c(C#N)c(-c2cccs2)c1C#N`, the “lipid storage change, negative = inhibition” value is -6.5% (inactive) and the cell number change amounted to -4.19%. In the same order, the values of `O=C(O)c1ccc2c(c1)C(=O)N(c1ncccn1)C2=O` are 2.95% (inactive) and -0.987%. As for `CCN(C(=O)CSc1nnc(Cc2ccccc2F)n1N)C1CCS(=O)(=O)C1` (stereo not given), the Potency is 8.2 µM (active) and the cell number change came out at -2.07%. Consider `CN=C1S/C(=C\c2c(OC)cc(OC)cc2OC)C(=O)N1C`, for which the Potency was 0.58 µM (active) and the cell number change is -1.21%. With `Cc1cc(Cl)ccc1NC(=S)NCCCN1CCCC1=O`, the “lipid storage change, negative = inhibition” value was 18.7% (inactive) and the cell number change is 7.04%. Take `COc1ccc(N(C)S(=O)(=O)c2cccc(C(=O)Nc3nnc(C4CC4)s3)c2)cc1`: the “lipid storage change, negative = inhibition” value is -3.22% (inactive).

`COc1cc(S(=O)(=O)N2CCC(c3nc4ccccc4s3)CC2)ccc1S(=O)(=O)N1CC(C)CC(C)C1` (stereo not given): the “lipid storage change, negative = inhibition” value was 5.49% (inactive) and the cell number change was 0.159%.

Regarding `O=C(/C=C/c1cn(-c2ccccc2)nc1-c1cccnc1)N1CCCC1`, the “lipid storage change, negative = inhibition” value was -13% (inactive) and the cell number change came to -19.7%. Taken in the same sequence, the figures for `COc1ccc(C)cc1NC(=O)c1ccccc1NS(=O)(=O)c1cccc2cccnc12` were 1.11% (inactive) and -4.79%. For the molecule `CC(=O)Nc1ccc(Nc2nc(C)cc(C)n2)cc1`, the “lipid storage change, negative = inhibition” value is -1.44% (inactive) and the cell number change was 7.77%.

Regarding `O=C(c1ccccc1)N1CCCc2ccccc21`, the “lipid storage change, negative = inhibition” value is -0.33% (inactive) and the cell number change worked out at 0.741%.

Regarding `Cc1ccc(S(=O)(=O)N(C)C)cc1NC(=O)COC(=O)c1ccc2c(c1)OCCO2`, the “lipid storage change, negative = inhibition” value was -4.06% (inactive) and the cell number change turned out to be -1.35%. For `O=C(CN1C(=O)c2cccnc2Oc2ccc(Cl)cc21)Nc1ccccc1F`, the “lipid storage change, negative = inhibition” value is -6.56% (inactive) and the cell number change came out at -28%. For the molecule `O=C(Cc1ccc([N+](=O)[O-])cc1)NC(C(=O)O)C(O)c1cccc([N+](=O)[O-])c1` (stereo not given), the “lipid storage change, negative = inhibition” value is 19.1% (inactive) and the cell number change amounted to -5.25%. Regarding `Cc1ccc(S(=O)(=O)NCc2ccccc2)cc1C(=O)NCc1ccccn1`, the molecule was classed as inactive and the cell number change was -8.5%.

On to `COc1ccc(N=C2NC(=O)/C(=C/c3ccco3)S2)cc1`, for which the “lipid storage change, negative = inhibition” value was -1.57% (inactive) and the cell number change is 15.8%. Take `CCOc1cccc(OCCCCN2CCCCC2)c1`: the “lipid storage change, negative = inhibition” value is 10.3% (inactive) and the cell number change is -2.06%. Turning to `C=CCC(NCc1ccco1)c1ccc(OC)cc1` (stereo not given), the “lipid storage change, negative = inhibition” value was -17.7% (inactive) and the cell number change worked out at -21.6%. For `O=[N+]([O-])c1ccc(CN2CCCCCC2)s1`, the “lipid storage change, negative = inhibition” value was -6.35% (inactive) and the cell number change came out at -8.81%. Take `COc1ccc(C(=O)COC(=O)CNC(=O)c2ccc(OC)cc2)cc1`: the “lipid storage change, negative = inhibition” value was 8.54% (inactive).

With `Cc1cc(NS(=O)(=O)c2ccc3c(c2)OCCO3)no1`, the “lipid storage change, negative = inhibition” value is 5.36% (inactive) and the cell number change stood at 5.55%. Taken in the same sequence, the figures for `CCCN=CC1=C(O)CC(c2ccccc2)CC1=O` (stereo not given) were 2.06% (inactive) and 5.05%. Taken in the same sequence, the figures for `COCCNC(=O)C12CC3CC(CC(Cl)(C3)C1)C2` were -8.46% (inactive) and 18%. For the molecule `CN1/C(=C\C(=O)c2cccc([N+](=O)[O-])c2)Sc2ccccc21`, the Potency was 1.84 µM (active) and the cell number change was -22.2%. As for `COc1ccccc1OCCC(=O)Nc1cccc(S(=O)(=O)N2CCCCC2)c1`, the “lipid storage change, negative = inhibition” value is 14.9% (inactive) and the cell number change was found to be 9.54%. In the case of `CC(OC(=O)c1nsc(Cl)c1Cl)C(=O)NCc1cccs1` (stereo not given), the Potency is 32.6 µM (active) and the cell number change is 2.66%. As for `CCN(CC)c1nc(N)nc(NS(=O)(=O)c2ccc(Cl)cc2)n1`, the “lipid storage change, negative = inhibition” value is 8.21% (inactive) and the cell number change was 7.29%.

Consider `S=c1[nH]nc(-c2cc(-c3ccccc3)n[nH]2)n1/N=C/C=C/c1ccccc1`, for which the “lipid storage change, negative = inhibition” value is -0.135% (inactive) and the cell number change was found to be 5.92%. In the same order, the values of `CCC(=O)Nc1cc(=O)[nH]c2ncnn12` are -8.63% (inactive) and -14.7%. With `CCCNC(=S)Nc1ccc(Cl)cc1C`, the “lipid storage change, negative = inhibition” value is -8.54% (inactive) and the cell number change was -19.9%.

For the molecule `Cc1c(OCC(=O)NCC2CCC(C(=O)O)CC2)ccc2c(-c3ccccc3)cc(=O)oc12` (stereo not given), the “lipid storage change, negative = inhibition” value was 6.37% (inactive) and the cell number change is 0.647%.

Regarding `COc1ccc(OC)c(NC(=O)CCCNC(=O)Cn2cnc3sc(C)c(C)c3c2=O)c1`, the Potency was 3.66 µM (active) and the cell number change was 10.8%.

For the molecule `Cc1ccc(/C=N/NC(=O)c2ccc(Br)o2)s1`, the Potency is 3.66 µM (active) and the cell number change was -8.7%. In the same order, the values of `Cc1cc[n+](C2=C([O-])c3ccccc3C(=O)/C2=N\S(=O)(=O)c2cccs2)cc1C` are 8.2 µM (active) and -25.5%.

In the case of `Cc1ccc(S(=O)(=O)N2CCCCCC2)cc1[N+](=O)[O-]`, the call was inactive and the cell number change is -8.44%. For `O=C(NCC(=O)N1CCN(c2ccccc2)CC1)c1ccco1`, the molecule was classed as inactive and the cell number change was 1.29%.
